In PubChem BioAssay (Tox21):
A number with no mark means an inactive call. Records with an inconclusive call do not appear. Entries that show only a call come without a potency. Active and inactive are the calls of the source. The call rests on the fitted dose curve.

The compounds below were run against Acetylcholinesterase (Homo sapiens) (UniProt P22303) (assay: Acetylcholinesterase (AChE) small molecule antagonists: colormetric cell-based qHTS assay (AID 1347395; further: nearly all actives have a fitted effect of over 30% in size)). Details: SH-SY5Y cells AChE activity, colorimetric (Ellman); series mostly up to 115 µM.
Summary of the method: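 Colorimetric readout: DTNB quantifies thiocholine from acetylthiocholine hydrolysed by endogenous AChE of SH-SY5Y cells (2,000/well, plated overnight). Compound pretreatment 30 min, substrate incubation 90 min, both 37 C.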

Sequence of Acetylcholinesterase (Homo sapiens) (P22303 whole entry, looked up): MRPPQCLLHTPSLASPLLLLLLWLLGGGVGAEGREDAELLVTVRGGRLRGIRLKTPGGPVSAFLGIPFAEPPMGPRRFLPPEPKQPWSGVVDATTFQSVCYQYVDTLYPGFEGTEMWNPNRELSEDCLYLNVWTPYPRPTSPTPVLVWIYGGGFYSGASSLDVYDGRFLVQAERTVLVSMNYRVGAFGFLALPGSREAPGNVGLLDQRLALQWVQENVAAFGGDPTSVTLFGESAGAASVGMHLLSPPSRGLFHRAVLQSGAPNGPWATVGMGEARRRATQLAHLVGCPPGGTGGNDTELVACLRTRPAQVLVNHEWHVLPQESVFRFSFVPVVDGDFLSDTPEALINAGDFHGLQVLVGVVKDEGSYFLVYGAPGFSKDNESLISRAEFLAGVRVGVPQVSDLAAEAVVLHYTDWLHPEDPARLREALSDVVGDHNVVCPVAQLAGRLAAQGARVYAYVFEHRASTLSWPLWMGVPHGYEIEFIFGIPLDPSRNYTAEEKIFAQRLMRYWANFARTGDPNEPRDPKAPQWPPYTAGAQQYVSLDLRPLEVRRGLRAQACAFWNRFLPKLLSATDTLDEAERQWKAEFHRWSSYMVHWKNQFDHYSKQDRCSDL

Question: Which Potency does the source give for `COc1ccc([N+](=O)[O-])cc1N` here?
Answer: Its Potency is “inactive”.

Question: For `CCCCCCN`, which Potency is on record?
Answer: The Potency was “inactive”.

Question: Which Potency does the source give for `CCCCCCCCCOC(=O)CCCCC(=O)OCCCCCCC` here?
Answer: The Potency was “inactive”.

Question: Which Potency does the source give for `CCCCN1CCCC[C@H]1C(=O)Nc1c(C)cccc1C` here?
Answer: Its Potency is “inactive”.

Question: For `O=C(CCCCCCCCc1cccnc1)N1CCC(C=C(c2ccccc2)c2ccccc2)CC1`, which Potency is on record?
Answer: The Potency was “inactive”.

Question: With `CC1CCCNC1` (stereo not given) as the compound, how does the Potency read?
Answer: Its Potency is “inactive”.

Question: How did the Potency turn out when `CCCOCCOCCO` was run?
Answer: Its Potency is “inactive”.

Question: With `CCCCN(CCCC)C(=S)SSC(=S)N(CCCC)CCCC` as the compound, how does the Potency read?
Answer: Its Potency is “inactive”.

Question: How did the Potency turn out when `C=CC(C)(O)CC/C=C(\C)CC` (stereo not given) was run?
Answer: The Potency was “inactive”.

Question: `COc1ccc(CCC(C)=O)cc1` was tested. Which Potency did it give?
Answer: Its Potency is “inactive”.

Question: How did the Potency turn out when `Nc1nnc(-c2cccc(Cl)c2Cl)c(N)n1` was run?
Answer: Its Potency is “inactive”.

Question: With `BrC(Br)C(Br)Br` as the compound, how does the Potency read?
Answer: The Potency was “inactive”.

Question: With `CCc1nc(N)nc(N)c1-c1ccc(Cl)cc1` as the compound, how does the Potency read?
Answer: The Potency was “inactive”.

Question: Which Potency does the source give for `C[C@]12CC[C@@H]3c4ccc(O)cc4CC[C@H]3[C@@H]1CC[C@@H]2O` here?
Answer: The Potency was “inactive”.

Question: How did the Potency turn out when `CC(C)CCOC(=O)c1ccccc1` was run?
Answer: The Potency was “inactive”.

Question: `N#Cc1ccc(C(=O)O)cc1` was tested. Which Potency did it give?
Answer: The Potency was “inactive”.

Question: For `OC[C@@H](O)[C@H](O)[C@H](O)[C@@H](O)CO`, which Potency is on record?
Answer: Its Potency is “inactive”.

Question: How did the Potency turn out when `c1cc(C(c2ccc(OCC3CO3)cc2)C(c2ccc(OCC3CO3)cc2)c2ccc(OCC3CO3)cc2)ccc1OCC1CO1` (stereo not given) was run?
Answer: The Potency was “inactive”.

Question: How did the Potency turn out when `CC(C)(C)c1cccc(O)c1` was run?
Answer: The Potency was “inactive”.

Question: Which Potency does the source give for `Cc1ccc([N+](=O)[O-])c(N)c1` here?
Answer: The Potency was “inactive”.

Question: Which Potency does the source give for `CCCCCC(C)O` (stereo not given) here?
Answer: Its Potency is “inactive”.

Question: With `CC1=C(C=O)C(C)(C)CCC1` as the compound, how does the Potency read?
Answer: The Potency was “inactive”.

Question: Which Potency does the source give for `O=C(/C=C/c1ccc(O)c(O)c1)O[C@@H](C(=O)O)[C@@H](OC(=O)/C=C/c1ccc(O)c(O)c1)C(=O)O` here?
Answer: Its Potency is “inactive”.

Question: `C1COCO1` was tested. Which Potency did it give?
Answer: Its Potency is “inactive”.

Question: `CC1=CC(=C(c2ccc(N)cc2)c2ccc(N)cc2)C=CC1=N` was tested. Which activity, negative = inhibition did it give?
Answer: The activity, negative = inhibition was 0.517% [at 10.5 µM].

Question: How did the Potency turn out when `CSc1c(Cl)c(Cl)c(Cl)c(Cl)c1Cl` was run?
Answer: The Potency was “inactive”.

Question: `Nc1ncn([C@@H]2O[C@H](CO)[C@@H](O)[C@H]2O)c(=O)n1` was tested. Which Potency did it give?
Answer: The Potency was “inactive”.

Question: Which Potency does the source give for `C=CC(C)(CCC=C(C)C)OC(=O)/C=C/c1ccccc1` (stereo not given) here?
Answer: The Potency was “inactive”.

Question: `Nc1cccc2c1CN(C1CCC(=O)NC1=O)C2=O` (stereo not given) was tested. Which Potency did it give?
Answer: The Potency was “inactive”.

Question: With `O=C1c2cccc(O)c2C(=O)c2c(O)cc(CO)cc21` as the compound, how does the Potency read?
Answer: The Potency was “inactive”.

Question: How did the Potency turn out when `CC(C)(C)CC(C)(C)c1ccccc1O` was run?
Answer: Its Potency is “inactive”.

Question: How did the Potency turn out when `CCOC(=O)NCCC[Si](OCC)(OCC)OCC` was run?
Answer: The Potency was “inactive”.

Question: For `OCCOCCOCCOCCO`, which Potency is on record?
Answer: Its Potency is “inactive”.

Question: `CN=C(NC#N)Nc1ccc(C2=NNC(=O)CC2C)cc1` (stereo not given) was tested. Which Potency did it give?
Answer: Its Potency is “inactive”.

Question: Which Potency does the source give for `O=C(O)C1=NN(c2ccc(S(=O)(=O)O)cc2)C(=O)C1` here?
Answer: Its Potency is “inactive”.

Question: For `CCCC(=O)Nc1ccc(O)c(C(C)=O)c1`, which Potency is on record?
Answer: The Potency was “inactive”.

Question: How did the Potency turn out when `C=C(C)[C@@H]1CC=C(C)C(=O)C1` was run?
Answer: The Potency was “inactive”.

Question: Which Potency does the source give for `Nc1c(CC(=O)O)cccc1C(=O)c1ccc(Br)cc1` here?
Answer: Its Potency is “inactive”.

Question: Which Potency does the source give for `CCN(CCCc1ccccc1)CCCc1ccccc1` here?
Answer: Its Potency is “inactive”.

Question: With `Cc1cc(C)c(C)c(C)c1` as the compound, how does the Potency read?
Answer: The Potency was “inactive”.

These compounds were tested against Acetylcholinesterase (Homo sapiens) (UniProt P22303) (assay: Acetylcholinesterase (AChE) small molecule antagonists: enzyme-based qHTS assay (AID 1347397; further: nearly all actives have a fitted effect of over 55% in size)). Details: Potency: AChE enzyme activity inhibition; outcome: AChE enzyme activity inhibition; series mostly up to 115 µM.
Summary of the method: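 Compound or DMSO vehicle was pin-transferred onto recombinant human AChE (50 mU/mL as dispensed) and left 30 min at room temperature. Acetylthiocholine with DTNB then started the reaction, read colorimetrically 10 min later.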

Question: Which Potency does the source give for `COc1ccc([N+](=O)[O-])cc1N` here?
Answer: Its Potency is “inactive”.

Question: How did the Potency turn out when `CCCCCCN` was run?
Answer: Its Potency is “inactive”.

Question: `CCCCCCCCCOC(=O)CCCCC(=O)OCCCCCCC` was tested. Which Potency did it give?
Answer: The Potency was “inactive”.

Question: `CCCCN1CCCC[C@H]1C(=O)Nc1c(C)cccc1C` was tested. Which Potency did it give?
Answer: Its Potency is “inactive”.

Question: For `O=C(CCCCCCCCc1cccnc1)N1CCC(C=C(c2ccccc2)c2ccccc2)CC1`, which Potency is on record?
Answer: Its Potency is “inactive”.

Question: For `CC1CCCNC1` (stereo not given), which Potency is on record?
Answer: The Potency was “inactive”.

Question: With `CCCOCCOCCO` as the compound, how does the Potency read?
Answer: Its Potency is “inactive”.

Question: With `CCCCN(CCCC)C(=S)SSC(=S)N(CCCC)CCCC` as the compound, how does the Potency read?
Answer: The Potency was “inactive”.

Question: With `C=CC(C)(O)CC/C=C(\C)CC` (stereo not given) as the compound, how does the Potency read?
Answer: The Potency was “inactive”.

Question: Which Potency does the source give for `COc1ccc(CCC(C)=O)cc1` here?
Answer: Its Potency is “inactive”.

Question: For `Nc1nnc(-c2cccc(Cl)c2Cl)c(N)n1`, which Potency is on record?
Answer: The Potency was “inactive”.

Question: `BrC(Br)C(Br)Br` was tested. Which Potency did it give?
Answer: Its Potency is “inactive”.

Question: `CCc1nc(N)nc(N)c1-c1ccc(Cl)cc1` was tested. Which Potency did it give?
Answer: The Potency was “inactive”.

Question: `C[C@]12CC[C@@H]3c4ccc(O)cc4CC[C@H]3[C@@H]1CC[C@@H]2O` was tested. Which Potency did it give?
Answer: The Potency was “inactive”.

Question: With `CC(C)CCOC(=O)c1ccccc1` as the compound, how does the Potency read?
Answer: The Potency was “inactive”.

Question: Which Potency does the source give for `N#Cc1ccc(C(=O)O)cc1` here?
Answer: Its Potency is “inactive”.

Question: Which Potency does the source give for `OC[C@@H](O)[C@H](O)[C@H](O)[C@@H](O)CO` here?
Answer: Its Potency is “inactive”.

Question: How did the Potency turn out when `c1cc(C(c2ccc(OCC3CO3)cc2)C(c2ccc(OCC3CO3)cc2)c2ccc(OCC3CO3)cc2)ccc1OCC1CO1` (stereo not given) was run?
Answer: Its Potency is “inactive”.

Question: How did the Potency turn out when `CC(C)(C)c1cccc(O)c1` was run?
Answer: Its Potency is “inactive”.

Question: For `Cc1ccc([N+](=O)[O-])c(N)c1`, which Potency is on record?
Answer: The Potency was “inactive”.

Question: How did the Potency turn out when `CCCCCC(C)O` (stereo not given) was run?
Answer: Its Potency is “inactive”.

Question: For `CC1=C(C=O)C(C)(C)CCC1`, which Potency is on record?
Answer: The Potency was “inactive”.

Question: How did the Potency turn out when `O=C(/C=C/c1ccc(O)c(O)c1)O[C@@H](C(=O)O)[C@@H](OC(=O)/C=C/c1ccc(O)c(O)c1)C(=O)O` was run?
Answer: Its Potency is “inactive”.

Question: `C1COCO1` was tested. Which Potency did it give?
Answer: Its Potency is “inactive”.

Question: How did the activity change, negative = inhibition turn out when `CC1=CC(=C(c2ccc(N)cc2)c2ccc(N)cc2)C=CC1=N` was run?
Answer: Its activity change, negative = inhibition is 0.534% [at 10.5 µM].

Question: Which Potency does the source give for `CSc1c(Cl)c(Cl)c(Cl)c(Cl)c1Cl` here?
Answer: Its Potency is “inactive”.

Question: For `Nc1ncn([C@@H]2O[C@H](CO)[C@@H](O)[C@H]2O)c(=O)n1`, which Potency is on record?
Answer: The Potency was “inactive”.

Question: How did the Potency turn out when `C=CC(C)(CCC=C(C)C)OC(=O)/C=C/c1ccccc1` (stereo not given) was run?
Answer: Its Potency is “inactive”.

Question: With `Nc1cccc2c1CN(C1CCC(=O)NC1=O)C2=O` (stereo not given) as the compound, how does the Potency read?
Answer: Its Potency is “inactive”.

Question: How did the Potency turn out when `O=C1c2cccc(O)c2C(=O)c2c(O)cc(CO)cc21` was run?
Answer: Its Potency is “inactive”.

Question: For `CC(C)(C)CC(C)(C)c1ccccc1O`, which Potency is on record?
Answer: The Potency was “inactive”.

Question: For `CCOC(=O)NCCC[Si](OCC)(OCC)OCC`, which Potency is on record?
Answer: Its Potency is “inactive”.

Question: `OCCOCCOCCOCCO` was tested. Which Potency did it give?
Answer: Its Potency is “inactive”.

Question: `CN=C(NC#N)Nc1ccc(C2=NNC(=O)CC2C)cc1` (stereo not given) was tested. Which Potency did it give?
Answer: Its Potency is “inactive”.

Question: How did the Potency turn out when `O=C(O)C1=NN(c2ccc(S(=O)(=O)O)cc2)C(=O)C1` was run?
Answer: The Potency was “inactive”.

Question: `CCCC(=O)Nc1ccc(O)c(C(C)=O)c1` was tested. Which Potency did it give?
Answer: The Potency was “inactive”.

Question: `C=C(C)[C@@H]1CC=C(C)C(=O)C1` was tested. Which Potency did it give?
Answer: The Potency was “inactive”.

Question: Which Potency does the source give for `Nc1c(CC(=O)O)cccc1C(=O)c1ccc(Br)cc1` here?
Answer: The Potency was “inactive”.

Question: For `CCN(CCCc1ccccc1)CCCc1ccccc1`, which Potency is on record?
Answer: The Potency was “inactive”.

Question: Which Potency does the source give for `Cc1cc(C)c(C)c(C)c1` here?
Answer: Its Potency is “inactive”.
